Molecules are shown by their SMILES. About 79,000 compounds went through this panel and 15% of them were active in at least one assay; those are over-represented in the sample as a whole. A number with no mark means an inactive call. Calls of active or inactive are those of the source. Cut-off read from the data, not from the text of the source: active = growth inhibition above about 70%; inactive = the rest.

Assay [1] is described as follows: NCI Yeast Anticancer Drug Screen. Data for the rad50 strain (AID 155).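 Note: 0% = growth of vehicle-only cultures of the same strain.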 The following applies: S. cerevisiae rad50 strain growth inhibition; at 50.0 µM; stronger effect = higher value. An outline of the steps: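 Compounds were tested on a yeast strain with an engineered DNA damage repair alteration; the reported value is growth inhibition normalised to vehicle treatment.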

A short description of assay [2]: NCI Yeast Anticancer Drug Screen. Data for the mec2-1 strain (AID 157). As to conditions: S. cerevisiae mec2-1 strain, at 50.0 µM, stronger effect = higher value. The gist of the method: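 Yeast mec2-1 mutant treated with compound. Readout: growth inhibition vs vehicle controls.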
Assay [3] in a line: NCI Yeast Anticancer Drug Screen. Data for the sgs1 mgt1 strain (AID 161).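 Note: 0% = growth of cultures given vehicle only.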 The following applies: S. cerevisiae sgs1 mgt1 strain, at 50.0 µM, stronger effect = higher value. An outline of the steps: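 Inhibition of yeast growth, normalised to vehicle-treated controls, is reported for a strain bearing genetic alterations in DNA damage repair.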
Assay [4] in a line: NCI Yeast Anticancer Drug Screen. Data for the cln2 rad14 strain (AID 165).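 Note: 0% = growth equal to vehicle treated cultures.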 The following applies: S. cerevisiae cln2 rad14 strain, at 50.0 µM, stronger effect = higher value. An outline of the steps: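 cln2 rad14 yeast strain; compound exposure; growth inhibition read vs vehicle controls.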
Assay [5] is described as follows: NCI Yeast Anticancer Drug Screen. Data for the bub3 strain (AID 167). The following applies: S. cerevisiae bub3 mutant strain, at 50.0 µM, stronger effect = higher value. An outline of the steps: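 Growth of a checkpoint-deficient yeast mutant is measured after compound exposure. Values represent inhibition relative to vehicle.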
Assay [6] can be described thus: NCI Yeast Anticancer Drug Screen. Data for the mlh1 rad18 strain (AID 175). The following applies: S. cerevisiae mlh1 rad18 strain growth inhibition; at 50.0 µM; stronger effect = higher value. An outline of the steps: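 Yeast w/ defined DNA-repair lesions; compound exposure; growth vs vehicle controls → % inhibition.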

On to `O=C(/C=C/c1cccc2ccccc12)c1ccccc1Cl`, for which the growth inhibition in assay [1] is 52.9%; in assay [2], -9.25%; in assay [3] it was 7.65%; in assay [4], 16.9%; in assay [5], -6.65%; in assay [6] it was 35.2%.
`CCSc1ccc(N=[N+]([O-])c2ccc(SCC)c(Cl)c2)cc1Cl`: the growth inhibition in assay [1] was -5.6%; in assay [2], 10.8%; in assay [3], 1.65%; in assay [4], -17.1%; in assay [5] it was -4.6%; in assay [6] it was 9.3%.
Turning to `COC(=O)C1=CC(O)CCC1c1ccc(OC)cc1` (stereo not drawn), the growth inhibition in assay [1] is -6.2%; in assay [2], -10.7%; in assay [3], -13.2%; in assay [4] it was -5.8%; in assay [5] it was -5.45%; in assay [6], -19.2%.
Consider `CC(C)C(N)C(=O)NO` (stereo not drawn), for which the growth inhibition in assay [1] was -17.1%; in assay [2], 17.9%; in assay [3] it was -13.4%; in assay [4], 5.05%; in assay [5] it was -1.7%; in assay [6] it was -7.3%.
With `CC1(C)C2CC3C(C2)C31C`, the growth inhibition in assay [1] was 1%; in assay [2], 3.6%; in assay [3], -10.2%; in assay [4], 5.35%; in assay [5], 1.3%; in assay [6] it was -0.75%.
In the case of `Cc1ccc([N+](=O)[O-])c2c(NCCC[N+](C)(C)[O-])ccnc12`, the growth inhibition in assay [1] was 35.9%; in assay [2] it was -18.1%; in assay [3], 20.6%; in assay [4], 14.2%; in assay [5] it was -24.7%; in assay [6] it was 4.4%.
For the molecule `O=C1CCCC2=C1CC1=C(CCCC1=O)N2c1ccc([N+](=O)[O-])cc1`, the growth inhibition in assay [1] was -35.8%; in assay [2], -30.1%; in assay [3] it was -42%; in assay [4], -10.3%; in assay [5], 0.45%; in assay [6] it was -19.3%.
As for `CC[N+](C)(CC)CCNc1cc2c(c3c(=O)c4ccccc4sc13)CCCC2`, the growth inhibition in assay [1] was 99.2% (active); in assay [2], 99.7% (active); in assay [3], 99.1% (active); in assay [4], 99.2% (active); in assay [5] it was 99% (active); in assay [6] it was 99% (active).
For `O=CC(=O)c1ccccc1O`, the growth inhibition in assay [1] is 30.1%; in assay [2], 36.6%; in assay [3], 44.9%; in assay [4] it was 18.3%; in assay [5] it was 37%; in assay [6], 75.7% (active).
Turning to `COC1OC(CS(=O)(=O)O)C(O)C(O)C1O` (stereo not drawn), the growth inhibition was -44.5% in assay [1]; -2.15% in assay [2]; -1.85% in assay [3]; -13.6% in assay [4]; -31.9% in assay [5]; -4.3% in assay [6].
In the case of `c1ccc(C(c2ccccc2)[n+]2ccccc2)cc1`, the growth inhibition in assay [1] was 4.5%; in assay [2], -1.3%; in assay [3], -6.1%; in assay [4], -11.2%; in assay [5] it was -5.5%; in assay [6], -6.25%.
As for `NC(CC1C=CCCC1)C(=O)O` (stereo not drawn), the growth inhibition in assay [1] is -26.4%; in assay [2], -16.1%; in assay [3], 1.85%; in assay [4], -52.3%; in assay [5], 7.1%; in assay [6], -4.3%.
Consider `C=C(Br)CNCC(=C)Br`, for which the growth inhibition in assay [1] is 2.2%; in assay [2], 7.25%; in assay [3], 5%; in assay [4], 9.65%; in assay [5], 18.2%; in assay [6] it was -18.6%.
In the case of `CCOC(CCNCC(OCC)OCC)OCC`, the growth inhibition was -46.5% in assay [1]; -56.2% in assay [2]; -29.4% in assay [3]; -11.1% in assay [4]; -4.8% in assay [5]; -22.4% in assay [6].
`O=C1OC2(c3ccc(O)cc3Oc3cc(O)ccc32)C2C3CCC(O3)C12` (stereo not drawn): the growth inhibition in assay [1] was 52.2%; in assay [2] it was 38.2%; in assay [3], 42.2%; in assay [4] it was 27%; in assay [5] it was 37.2%; in assay [6], 40.4%.
Take `CC(C)C(NC(=O)OC(C)(C)C)C(=O)O` (stereo not drawn): the growth inhibition in assay [1] was -11.3%; in assay [2], 1.2%; in assay [3], 14.7%; in assay [4], -66.3%; in assay [5], 9.45%; in assay [6], -6.9%.
Turning to `CC1([C@H]2CC[C@H]3[C@@H]4CC[C@H]5OC(=O)CC[C@]5(C)[C@H]4CC[C@]23C)SCCS1`, the growth inhibition in assay [1] was 20.7%; in assay [2], -19%; in assay [3], 12.5%; in assay [4], 8.6%; in assay [5] it was 8.55%; in assay [6], 14.8%.
For `C=CCOC(C)OCC=C`, the growth inhibition was 17.9% in assay [1]; 7.9% in assay [2]; -1.35% in assay [3]; -23.5% in assay [4]; 13.3% in assay [5]; -0.15% in assay [6].
`Cc1ccc2sc3nc4ccccc4nc3c2c1`: the growth inhibition in assay [1] is 12.1%; in assay [2], 3.5%; in assay [3], -1.95%; in assay [4], -4.25%; in assay [5], 5.8%; in assay [6], -1.25%.
For the molecule `O=C1CCCCCCCCCCC1Sc1ccccc1` (stereo not drawn), the growth inhibition in assay [1] is -23.2%; in assay [2] it was -36.6%; in assay [3] it was -6.8%; in assay [4], 3.1%; in assay [5], 7.3%; in assay [6], -28.9%.
Take `Cc1ccc(OC(=O)c2ccc([N+](=O)[O-])cc2)cc1C(C)C`: the growth inhibition in assay [1] was -15.6%; in assay [2], -9.25%; in assay [3], -11.7%; in assay [4], -6.45%; in assay [5], -10.1%; in assay [6] it was -22%.
Turning to `S=C1SCN(c2ccc(Br)cc2)CN1c1ccc2[nH]c(=S)sc2c1`, the growth inhibition in assay [1] was 10.6%; in assay [2], 15.3%; in assay [3], 26.1%; in assay [4], 0.45%; in assay [5] it was 12.1%; in assay [6], 5.65%.
Consider `Cc1nc(C(=O)O)ccc1O`, for which the growth inhibition in assay [1] is 3.05%; in assay [2], 16%; in assay [3], -1.05%; in assay [4], -3.2%; in assay [5], 0.45%; in assay [6], 4%.
For the molecule `CC(=O)C1C(=O)C(=O)N(c2ccccc2C(C)C)C1=O` (stereo not drawn), the growth inhibition is 19% in assay [1]; 6.55% in assay [2]; 11.9% in assay [3]; 21.4% in assay [4]; 11.9% in assay [5]; 29.5% in assay [6].
Consider `COc1cc2c(cc1OC)C1C(=O)c3c(O)cc4c(c3OC1CO2)C=CC(C)(C)O4` (stereo not drawn), for which the growth inhibition in assay [1] is 49.8%; in assay [2], 10.3%; in assay [3] it was 14.3%; in assay [4], 15.3%; in assay [5], 33.9%; in assay [6] it was 36.7%.
With `CCN(CC)CCCNc1ccc([N+](=O)[O-])c2nc3ccccc3c(N)c12`, the growth inhibition in assay [1] is 21.4%; in assay [2] it was -0.2%; in assay [3], 15.8%; in assay [4] it was 32.9%; in assay [5] it was -17.1%; in assay [6], 63.8%.
With `CC1COCOC1c1ccc2c(c1)OCO2` (stereo not drawn), the growth inhibition is 17.6% in assay [1]; 4% in assay [2]; 6% in assay [3]; 9.45% in assay [4]; -9.45% in assay [5]; -15.8% in assay [6].
As to `Cc1ccc(S(=O)(=O)C2(NC(=O)C3CC3)CC2)cc1`, the growth inhibition in assay [1] is -6.5%; in assay [2] it was -12.1%; in assay [3], -26.2%; in assay [4] it was -11.1%; in assay [5], -30.7%; in assay [6] it was -5.7%.
On to `CCC(C)NC(=O)C1C2CCC(C2)C1C(=O)NC(C)CC` (stereo not drawn), for which the growth inhibition is 10.7% in assay [1]; -2.9% in assay [2]; -10.2% in assay [3]; -18.9% in assay [4]; -7.5% in assay [5]; 7% in assay [6].
Regarding `C=CC[N+](CC)(CC)CC`, the growth inhibition in assay [1] was 12.3%; in assay [2] it was -0.45%; in assay [3], 2.35%; in assay [4], 12.3%; in assay [5], 19.4%; in assay [6], 13.3%.
For the molecule `Nc1ccc(OCCCc2c(N)nc(N)nc2N)c(Cl)c1`, the growth inhibition was 98% (active) in assay [1]; 99.1% (active) in assay [2]; 99.3% (active) in assay [3]; 98.2% (active) in assay [4]; 98.3% (active) in assay [5]; 98.5% (active) in assay [6].
In the case of `CC(C)(C)NNC(=O)/C(=C/c1ccc(Oc2ccc(Cl)c(Cl)c2)cc1)NC(=O)c1ccccc1`, the growth inhibition in assay [1] is 7.45%; in assay [2], 1.1%; in assay [3] it was 2.1%; in assay [4] it was -4.2%; in assay [5], -1.6%; in assay [6] it was 16.1%.
With `CC(C)SC(C)(NC(=O)C1C(C)(C)CCC1(C)C)C(=O)O` (stereo not drawn), the growth inhibition in assay [1] was -52.6%; in assay [2], 1.45%; in assay [3], -24.6%; in assay [4], 1.5%; in assay [5], 5.45%; in assay [6] it was -49.5%.
`CC(Br)C(=O)n1c2ccccc2c2ccccc21` (stereo not drawn): the growth inhibition is 21.6% in assay [1]; 9.8% in assay [2]; 19.8% in assay [3]; -13.8% in assay [4]; 12.2% in assay [5]; 8.1% in assay [6].
As for `CCOC(=O)CC(C(=O)OCC)C(=O)OCC`, the growth inhibition in assay [1] is -7.4%; in assay [2], -11.4%; in assay [3] it was -8.1%; in assay [4] it was -6.35%; in assay [5], 5.45%; in assay [6], -4.1%.
For `Cc1ccc(O)c(Cc2cc(C)cc(Cc3cc(C)ccc3O)c2O)c1`, the growth inhibition in assay [1] was 30.2%; in assay [2], -7.85%; in assay [3] it was 15.2%; in assay [4] it was 36.9%; in assay [5], -2.85%; in assay [6] it was 42.4%.
Take `CCOCC(=O)N[C@H]1CCc2cc(OC)c(OC)c(OC)c2-c2ccc(SC)c(=O)cc21`: the growth inhibition in assay [1] is 10.7%; in assay [2], 26.9%; in assay [3], 12.2%; in assay [4], -53.6%; in assay [5] it was -8.3%; in assay [6] it was 47.1%.
Take `CC1(Br)CP(=O)(c2ccccc2)CC1Br` (stereo not drawn): the growth inhibition in assay [1] is -9.2%; in assay [2] it was -11.9%; in assay [3], 9.5%; in assay [4], -24.4%; in assay [5], 21.1%; in assay [6] it was -6%.

The values are drawn from PubChem BioAssay (NCI).
